# ALDH1A1 inh – blocks purified human ALDH1A1 activity. P00352. Potency, µM (doses to about 75.3 µM), for inactives: top-dose activity, negative = inhibition, usual class: inhibitors. Purified ALDH1A1, NADH fluorescence, propionaldehyde substrate. actives 7.3% (n = 220,000);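 note: potency is the fitted concentration of half-maximal effect; plate controls were no enzyme wells and a reference inhibitor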
# Target sequence (P00352 whole entry, looked up): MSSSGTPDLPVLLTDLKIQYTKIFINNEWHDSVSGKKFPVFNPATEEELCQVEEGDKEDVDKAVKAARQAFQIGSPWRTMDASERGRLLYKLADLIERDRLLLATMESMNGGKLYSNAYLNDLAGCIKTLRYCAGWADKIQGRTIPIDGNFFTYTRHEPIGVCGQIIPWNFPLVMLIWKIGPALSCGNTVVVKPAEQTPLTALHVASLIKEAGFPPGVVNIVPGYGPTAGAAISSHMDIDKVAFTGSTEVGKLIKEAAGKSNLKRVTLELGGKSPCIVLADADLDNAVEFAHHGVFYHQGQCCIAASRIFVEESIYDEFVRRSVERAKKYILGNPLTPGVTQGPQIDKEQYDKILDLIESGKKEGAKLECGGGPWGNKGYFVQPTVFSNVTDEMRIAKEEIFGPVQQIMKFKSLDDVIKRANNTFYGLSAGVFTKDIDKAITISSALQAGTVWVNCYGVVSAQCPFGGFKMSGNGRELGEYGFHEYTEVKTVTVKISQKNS
# HPGD block – inhibitors of human 15-hydroxyprostaglandin dehydrogenase (HPGD); P15428; purified HPGD, NADH fluorescence kinetic, PGE2 substrate; Potency, µM, for the others: top-dose activity change, negative = inhibition, hits mostly inhibitors; actives 4.3% (n = 150,000); AID 894; note: potency is the fitted concentration of half-maximal effect
# Target sequence (P15428 whole entry, looked up): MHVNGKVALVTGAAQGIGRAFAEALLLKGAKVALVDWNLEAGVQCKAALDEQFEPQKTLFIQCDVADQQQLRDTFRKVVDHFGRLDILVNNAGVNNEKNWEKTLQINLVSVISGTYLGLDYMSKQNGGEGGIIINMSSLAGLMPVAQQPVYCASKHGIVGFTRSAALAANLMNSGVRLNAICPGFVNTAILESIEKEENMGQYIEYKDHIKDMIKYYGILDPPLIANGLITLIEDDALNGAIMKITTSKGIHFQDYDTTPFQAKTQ
#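 NADH formation kinetics: reaction with 30 uM PGE2 and 1 mM NAD+ (final), 20 nM enzyme, Tris-HCl pH 8 with Tween 20, after 15 min compound preincubation at room temperature. Fluorescence change, last versus first of five reads.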
# IMPase cell inh – membrane-permeable compound that blocks inositol monophosphatase | 120,000 tested, under 10 active | inhibition (IP1 accumulation), % at 46.1 µM | P97697 | CHO-M1 cells, IP1 accumulation, HTRF TR-FRET ratio; active = well fitted curve in the direction sought with a large enough effect in the signal ratio, not every such curve was filed as active; inconclusive = small, poorly fitted or top-dose-only effect, or a change in a side signal; inactive = no such curve, though single readings can be large or run the other way; the % refers to the signal ratio;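 note: cells stimulated with carbachol in lithium chloride buffer; plate controls were DMSO basal wells for no effect and reference inhibitor wells for full effect; higher means more IMPase inhibition seen as more IP1 and lower FRET ratio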
#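 Elevated IP1 in lysates lowers TR-FRET signal (665/620 ratio and 620 channel reported). Cells were CHO-M1, given carbachol (50 uM as added) plus 50mM LiCl, pH 7.4, 30 min, 37C; compounds titrated up to 46 uM; AC50 by Hill equation.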
# IMPase Li inh – IMPase inhibition in cells with lithium potentiation. actives 0.35% (n = 210,000). AID 1457. Potency, µM (top dose mostly 59.4 µM), inactives show at the top dose activity, negative = IMPase inhibition, usual class: inhibitors. CHO-M1 cells, IP1 TR-FRET (IP-One), carbachol + lithium; active = well fitted inhibition curve with a large enough effect; inconclusive = small, poorly fitted or top-dose-only effect; inactive = no such curve, though single readings can be large or run the other way;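 note: IP1 builds up when IMPase is blocked and the TR-FRET signal falls; potency is the fitted concentration of half-maximal effect; plate controls were basal vehicle for no effect and high inhibitor control for full effect; nearly all actives have a fitted effect of over 50% in size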
#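 Lithium-sensitised IP1 accumulation assay; M1-expressing CHO cells treated 30 min at 37C with compound. Competitive antibody detection by time-resolved FRET followed a 10 min room-temperature lysis step.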
# PNC assembly inh – blocks assembly of the perinucleolar compartment; PC3M PTB-GFP, PNC prevalence imaging, 16 h; stronger effect = lower value; activity change (PNC), negative = inhibition, % at 10 µM; actives 3.1% (n = 140,000); AID 2417;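 active = readout at or below -70, meaning at least 70% loss of cells showing the perinucleolar compartment, a nuclear body marking cancer cells; inconclusive = readout between -30 and a set limit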;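 note: plate controls were DMSO wells for no effect and camptothecin positive control wells for full effect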
#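 Read-out is percentage of cells bearing a perinucleolar compartment, from automated 20x imaging of fixed, Hoechst-stained PC3M PTB-GFP cells. Cells were seeded 4 h, then exposed 16 h to compound (23 nl of library stock) in duplicate plates.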
# Active calls of the source: *; u = inconclusive; x = no result shown; [ ] = dose if it differs, or a comment. Hits are enriched below; roughly 11% of the tested compounds scored in any of these assays. Unless noted, calls come from the whole dose curve; as a rule, active = well fitted inhibition curve with a large enough effect (not every such curve was filed as active); inconclusive = small, poorly fitted or top-dose-only effect, or another doubt; inactive = no such curve, though single readings can be large or run the other way. Unless noted, % is set by controls: 0 for no effect and ±100 for the full control effect.
SMILES,ALDH1A1 inh,HPGD block,IMPase cell inh,IMPase Li inh,PNC assembly inh
Cc1cnnn1-c1cccc([N+](=O)[O-])c1,5%,x,x,-4%,x
O=C1c2oc3ccc(Cl)cc3c(=O)c2C(c2cccnc2)N1Cc1ccco1 (centres undefined),u,-2%,3,-7%[38.3 µM],-19
COc1ccc(CC(=S)N2CCOCC2)cc1,8.9µM*,u,9[1.84 µM],19%[38.3 µM],u
CCOC(=O)C1CCCN(C2CC(=O)N(c3ccc(C)c(C)c3)C2=O)C1 (centres undefined),10µM*,-4%,-2,9%[38.3 µM],u
COc1ccc(S(=O)(=O)N(C)c2ccc(C(=O)N3CCOCC3)cc2)cc1,u,6.3µM*,-5,-13%[38.3 µM],u
COc1cccc(N=CC2=C(O)CCCC2=O)c1,-11%,x,x,14%,x
COc1ccccc1N1CCN(C(=O)CSc2ncccc2-c2nc3ccccc3[nH]2)CC1,u,-23%,3,15%[38.3 µM],12
COc1ccc(CCNC(=O)CCCCCN2C(=O)c3ccccc3C2=O)cc1,u,-13%,-5,8%[38.3 µM],61
CCCc1cc(=O)[nH]c(SCC(=O)N(C)CC(=O)Nc2ccc(C)cc2)n1,-5%,1%,7,-4%[38.3 µM],-115*
CN(C(=O)c1ccc(-c2nn(C)c(=O)c3ccccc23)cc1)c1ccccc1,-4%,7.9µM*,2,36%[38.3 µM],-13
CCCCCC1CC(CC(=O)Nc2nncs2)C(=O)O1 (centres undefined),5%,-17%,1,-3%,-100*
O=S(=O)(c1ccccc1)N1CCC2(CCCN(Cc3cc(C(F)(F)F)cc(C(F)(F)F)c3)C2)CC1,u,-14%,x,11%,x
Cc1csc(=N)n1CC(=O)N1CCc2ccccc21,25µM*,-4%,0,6%[38.3 µM],-15
N#CCSc1nnc(Nc2ccccc2)s1,u,28µM*,4,15%[38.3 µM],20
O=C(Oc1ccc(Br)cc1C(=S)N1CCCC1)c1ccccc1F,11µM*,25µM*,x,-3%,-28
C[C@H](O)CON1C(=O)c2ccccc2C1=O,-5%,-3%,x,14%,x
CCOC(=O)Cn1nc(C)n(-c2cccc(Cl)c2)c1=O,8%,x,x,2%,x
CCn1ncc(C(=O)Nc2cccc(Cl)c2)c1C,-1%,-4%,x,-8%,-89*
COc1ccc(N2CCN(C(=O)c3cccc(Cn4cc(Cl)cn4)c3)CC2)cc1,-7%,-13%,34,1%[38.3 µM],-112*
CCCCc1ccc(NC(=S)Nc2ccc(Nc3ccc(OC)cc3)cc2)cc1,7.1µM*,u,13,19%,11
CC(=O)Nc1ccc(/C(C)=N\NC(=O)c2ccc(-c3ccccc3)cc2)cc1,22µM*,x,x,-9%,x
O=C(O)c1ccccc1NS(=O)(=O)c1ccccc1F,2%,-12%,x,x,x
CC(C)=CC(=O)NCCc1ccccc1,u,20µM*,12,-8%[38.3 µM],-5
CCOCCCNC(=O)C(C)NS(=O)(=O)c1ccc(C)cc1 (centres undefined),u,u,-9,-2%[38.3 µM],-90*
O=C(c1cc(C2CC2)on1)N1CCN(c2ccc(F)cc2)CC1,6%,-7%,2,22%[38.3 µM],-26
SMILES,ALDH1A1 inh,HPGD block,IMPase cell inh,IMPase Li inh,PNC assembly inh
FC(F)(F)c1cccc(N2CCN(Cc3nnc(-c4ccc5c(c4)OCO5)o3)CC2)c1,x,x,12,x,x
CCOC(=O)NC(=O)C(=CNc1ccc(C)cc1)C(=O)NC(=O)OCC,-2%,0%,x,1%,u
COc1ccccc1-c1cncnc1NCc1cccnc1,-1%,-9%,x,2%,x
COC(=O)C1=C(C)[C@@H](O)[C@@H](C)[C@](C)(c2cc(OC)c(C)c(OC)c2COc2ccccc2)O1,11%,-10%,x,16%,x
CC1=C(C(=O)N2CCOCC2)C(c2ccc(C)cc2)NC(=S)N1 (centres undefined),18µM*,x,1,x,51
COC(=O)c1ccn(Cc2ccccc2Cl)n1,3%,x,x,-4%,x
O=C1c2cccnc2-c2ncccc21,-14%,-20%,3,-1%[38.3 µM],59
CC(C)c1onc(C(=O)Nc2cccc(O)c2)c1[N+](=O)[O-],2%,x,x,-2%,x
CC(=O)Oc1ccc(-n2c(=O)c3ccccc3c3ccccc3c2=O)cc1,-5%,x,x,20%,x
Fc1ccc(F)c(C2=NNC(=Nc3ccccc3F)SC2)c1,16µM*,16µM*,x,-3%,u
Cc1nc2[nH]c(=S)[nH]c2cc1Br,18µM*,u,-7,2%[38.3 µM],3
COc1ccc(NC(=O)CSc2cccc3cccnc23)c(OC)c1,6%,-17%,x,5%,-27
CCOC(=O)C1CC2CC(C1)CN(C(=O)C1CCCCC1)C2 (centres undefined),-3%,x,x,4%,x
COc1ccc(CNC(=O)c2ccc3c(=O)n(CCCN4CCCC4=O)c(=S)[nH]c3c2)cc1,28µM*,x,x,6%,x
O=S(=O)(NC(=S)NC1CCCCC1)c1ccccc1,22µM*,x,x,4%,x
COc1ccccc1N1C(=O)CC(Sc2n[nH]c(-c3cccc(C)c3)n2)C1=O (centres undefined),2µM*,u,x,2%,28
O=C(NCc1ccco1)C1CC2CCC1C2 (centres undefined),-5%,16µM*,-9,13%[38.3 µM],-10
O=C(Cn1[nH]c(=O)c2ccccc2c1=O)Nc1ccc(-c2nnc3n2CCCCC3)cc1,14µM*,3.5µM*,-5,22%[38.3 µM],-5
CCOC(=O)c1[nH]ncc1CN1CCCC(C(=O)c2cccc3ccccc23)C1 (centres undefined),11%,x,x,1%,x
CCC(C)c1ccc(OCCn2cc(/C=N/NC(=O)CSc3nnc(C)s3)c3ccccc32)cc1 (centres undefined),u,-28%,-5,22%[38.3 µM],25
CC1CCN(C(=O)c2ccc(NS(C)(=O)=O)cc2)CC1,u,10µM*,7,-4%[38.3 µM],-18
c1ccc2nc(-c3ccc4c(c3)OCO4)ccc2c1,u,x,x,0%,x
Cc1ccccc1OC(C)C(=O)NC1CCCC1 (centres undefined),-3%,13µM*,-5,20%[38.3 µM],-12
COC(=O)CC1C(=O)NCCN1C(=O)c1ccccc1 (centres undefined),9%,-15%,16,4%[38.3 µM],-22
Cc1nc2nc[nH]n2c(=O)c1NS(=O)(=O)c1ccc(Br)cc1,x,x,-2,x,x
Cc1cc(C)nc(N(C#N)CC(=O)c2ccccc2)n1,28µM*,-28%,13,53%[38.3 µM],36
Cc1cc(C)nc(SCNC(=O)c2ccccc2)n1,-8%,14µM*,-7,8%,-9

# High-throughput results (PubChem)
